Most compounds without a hit are left out; they make up all but 5.9% or so of the library.
GLP-1R agonist: activates the human GLP-1 receptor | P43220 | HEK293 GLP-1R CRE-luciferase, luminescence, 4-6 h; cells express a hypersensitive GLP-1R form | Potency, µM (titrated, usually from 45.6 µM), inactives show top-dose activation, usual class: activators | actives 0.007% (n = 380,000) | AID 624172; further: % of control where 0% means no effect
Target sequence (P43220 whole entry, looked up): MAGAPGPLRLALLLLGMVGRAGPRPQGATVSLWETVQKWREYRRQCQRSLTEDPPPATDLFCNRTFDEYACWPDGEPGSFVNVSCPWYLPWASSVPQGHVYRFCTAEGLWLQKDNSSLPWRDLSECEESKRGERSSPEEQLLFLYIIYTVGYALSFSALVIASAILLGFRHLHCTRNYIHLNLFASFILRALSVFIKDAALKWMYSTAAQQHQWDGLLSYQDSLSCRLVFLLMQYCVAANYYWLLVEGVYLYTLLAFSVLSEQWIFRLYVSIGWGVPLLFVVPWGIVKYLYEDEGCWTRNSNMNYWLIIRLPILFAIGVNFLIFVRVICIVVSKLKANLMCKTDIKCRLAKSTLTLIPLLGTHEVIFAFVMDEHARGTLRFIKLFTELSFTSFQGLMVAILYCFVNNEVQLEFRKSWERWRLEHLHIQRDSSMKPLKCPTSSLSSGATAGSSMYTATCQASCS
HEK293 tox: cytotoxic in the GLP-1 receptor inverse agonist counter-screen | Potency, µM (highest dose often 38.3 µM), for the others: at the highest dose activity change, negative = inhibition, most hits filed as inhibitors | actives 0.13% (n = 410,000) | HEK293 cAMP-luciferase reporter cells, luminescence, 24 h | AID 624418;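 further: loss of luciferase light is scored as toxicity; on the % scale 0 is the no-effect control and ±100 the full control effect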
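Compound-treated cells are incubated 24 hr at 37 deg C under 5% CO2 after a 12 hour attachment period, then luciferase detection reagent is added and luminescence is measured following 12 min at room temperature; lowered signal indicates toxicity.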
RORgamma inh: blocks mouse ROR gamma transcriptional activity; Drosophila S2 Gal4-RORgamma UAS-luciferase reporter, 20 h; actives 5.4% (n = 310,000); Potency, µM (doses to about 53.6 µM), inactives show at the top dose activity change, negative = inhibition, usual class: inhibitors; further: on the % scale 0 is the no-effect control and ±100 the full control effect; nearly all actives have a fitted effect of over 60% in size
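Using a luciferase readout, inhibitors were identified by reduced reporter activity in Drosophila cells coexpressing a copper-inducible Gal4–ROR gamma fusion and UAS-driven Photinus luciferase, incubated 20 hr after 700 uM copper sulfate.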
VP16 counter: counter-screen for ROR gamma inhibitors: Gal4-VP16 reporter | Drosophila S2 Gal4-VP16 UAS-luciferase, luminescence, 20 h | Potency, µM (highest dose often 53.6 µM), without a hit: at the top dose activity, negative = inhibition, actives largely listed as inhibitors | AID 2546 | actives 3.5% (n = 310,000);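 further: Gal4-VP16 expression switched on by copper sulfate through the metallothionein promoter; on the % scale 0 is the no-effect control and ±100 the full control effect; nearly all actives have a fitted effect of over 50% in size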
GLP1R inv ag: GLP-1 receptor (human) inverse agonism | Potency, µM (series often up to 38.3 µM), inactives show top-dose activity change, negative = inhibition, usual class: inhibitors | HEK293 GLP-1R CRE-luciferase, luminescence, 24 h; GLP-1R form is constitutively active | AID 624417 | actives 1.6% (n = 410,000); further: on the % scale 0 is the no-effect control and ±100 the full control effect; nearly all actives have a fitted effect of over 55% in size
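Inverse agonism was detected as reduced cAMP-driven luciferase luminescence after 24 h compound treatment. The cells were HEK293 clones expressing constitutively active human GLP-1R with the reporter. Reporter-only and GPR119 cell lines served as counterscreen controls.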
* marks the source's active call; other numbers are inactive results; ? = inconclusive; / = no result given; [ ] = another dose, or the depositor's remark. The call rests on the fitted dose curve; in most records, active means well fitted curve in the direction sought with a large enough effect; inconclusive means small, poorly fitted or top-dose-only effect, or another doubt; inactive means no such curve, though single readings can be large; an effect the other way counts as inactive or inconclusive. Potency means the concentration at half of the fitted maximal effect.

SMILES	GLP-1R agonist	HEK293 tox	RORgamma inh	VP16 counter	GLP1R inv ag
CCc1cc2c(N3CCCCC3)ncnc2s1	10%	-3%	?	35µM*	-32%
Cn1c(NCC(O)c2ccccc2)nc2c1c(=O)n(Cc1ccc(Cl)cc1)c(=O)n2C (stereo not drawn)	6%	-19%	?	-13%	?
COc1ccc(Sc2ccc(NC(=O)c3ccccc3Cl)cc2C#N)cc1	2%	?	?	3%	13µM*
O=[N+]([O-])c1ccc(CSc2ncnc3ccccc23)cc1	13%	12%	7.9µM*	23%	-21%
CC(C)CC(c1nnnn1Cc1ccco1)N1CCN(c2cccc(Cl)c2)CC1 (stereo not drawn)	1%	-1%	34%	6%	10µM*
C/C(=N\NC(=O)c1ccccc1[N+](=O)[O-])c1c(O)cc(C)oc1=O	2%	16%	3.2µM*	6.3µM*	-3%
CCN(c1cccc(C)c1)S(=O)(=O)c1ccc(N2CCCCS2(=O)=O)cc1	-1%	2%	/	/	?
CC(=O)Nc1ccc(NC(=S)NC(=O)C2CC2)cc1	2%	3%	-4%	-2%	5%
Cc1cccc(Cn2c(=O)n(CCCC(=O)NCc3ccccc3Cl)c(=O)c3ccccc32)c1	2%	-14%	/	/	?
O=C(COc1ccc(Cl)cc1)Nc1nnc(C2=COCCO2)o1	0%	-3%	13µM*	-16%	5%
COC(=O)C1=C[C@@H](C(=O)OC)C2C3=C(C(=O)[C@@]2(C)NC(=O)c2ccccc2)[C@H](C)n2c(=O)n(-c4ccccc4)c(=O)n2[C@@H]3C1 (stereo partly drawn)	/	/	-11%	-1%	/
CCOc1ccc(S(=O)(=O)Nc2cnc3ccccc3c2)cc1	6%	-9%	?	6.3µM*	16%
CCCCCn1c(CNC(=O)c2cccs2)nc2ccccc21	19%	?	5%	2%	?
CCc1ccc(NC(=S)NNC(=O)c2ccccc2OC(F)F)cc1	/	/	-41%	?	/
Cc1ccc(NS(=O)(=O)c2ccc(C(=O)N3CCN(c4ncccn4)CC3)cc2)cc1	2%	-10%	-45%	1.3µM*	-19%
Cc1ccc(C(=O)NC(=S)Nc2cccnc2Cl)cc1	20%	-28%	5µM*	?	-6%
Cc1ccc(NC(=O)CSc2cn(CC(=O)N3CCCC3)c3ccccc23)cc1Cl	/	-1%	/	/	-16%
CN1C(=O)/C(=C/c2ccccc2OCc2ccccc2F)NC1=S	1%	15%	1.6µM*	-24%	0%
CC(C)(C)c1nnc(NC(=O)c2cc(-c3ccccc3)nc3ccccc23)s1	-10%	13%	5.6µM*	10µM*	?
COc1ccc(CCNC(c2ccc(F)cc2)c2nnc(-c3ccccc3Cl)o2)cc1OC (stereo not drawn)	/	-4%	/	/	?
COc1ccc(C(=O)Nc2nc3ccccc3[nH]2)cc1OC	4%	3%	11µM*	10µM*	13%
Cc1cc(N)n(Cc2ccc(Cl)cc2)n1	1%	-3%	10%	-3%	7%
Cn1c(CNc2ccc(Cl)cc2)nnc1SCCN1CCCCC1	-13%	-10%	-20%	-3%	4µM*
Cc1cc(C)c(S(=O)(=O)Oc2ccccc2[N+](=O)[O-])c(C)c1	3%	?	/	/	?
O=C(CNC(=O)c1ccncc1)N/N=C/c1cc(Br)ccc1O	-1%	-11%	-7%[10 µM]	-6%	2%
COc1ccccc1/C=C/C=N/NC(=O)c1cccs1	23%	3%	7.9µM*	?	18%
